Measurements from PubChem BioAssay (NCATS).
Results filed as inconclusive are left out. Active and inactive are the calls of the source. Calls follow the shape of the dose curve; as a rule, active = well fitted curve in the direction sought with a large enough effect; inconclusive = small, poorly fitted or top-dose-only effect, or another doubt; inactive = no such curve, though single readings can be large; an effect the other way counts as inactive or inconclusive.

Legend:
[1] = biological target: Nuclear receptor subfamily 1 group I member 3 (Homo sapiens) (UniProt Q14994); experiment: qHTS for Constitutive Androstane Receptor (CAR) Antagonist screened against the NCATS CANVASS Library (AID 1347372);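 also: cells stimulated with 50 nM CITCO agonist so inhibition reflects antagonism; series mostly up to about 46 µM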
Excerpt: Natural products and their derivatives continue to be wellsprings of nascent therapeutic potential. However, many laboratories have limited resources for biological evaluation, leaving their previously isolated or synthesized compounds largely or completely untested. To address this issue, the Canvass library of natural products was assembled (https://tripod.nih.gov/canvass), in collaboration with academic and industry researchers, for quantitative high-throughput screening (qHTS) across a diverse set of cell-based and biochemical assays. […] The library was formatted into 1536-well plates and evaluated in 50 qHTS (in an 11-pnt concentration series) bioassays with broad scope of disease-relevant mechanisms. The resulting data set from 50 different assays was then systematically analyzed to identify overall trends and specific natural products with interesting biological activities. […]
Material: A double-stable (hCAR and CYP2B6-2.2kb) transfected cell line, derived from human hepatoma (HepG2) cells, was utilized for the duration of the quantitative high-throughput screens. […] A first readout of fluorescence signal was acquired via the ViewLux (PerkinElmer) plate reader using a FITC dichroic mirror, excitation 405/10 nm filter, and emission 540/25 nm filter; and using 65 light energy, 1 second exposure, and 2x binning settings. […]

[2] = biological target: Nuclear receptor subfamily 1 group I member 3 (Homo sapiens) (UniProt Q14994); experiment: qHTS for Constitutive Androstane Receptor (CAR) Agonist screened against the NCATS CANVASS Library (AID 1347373);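 also: every well also contained 1.5 µM PK11195 alongside the test compound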
In short: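 Luciferase read-out (ONE-Glo, 30 min RT) of CYP2B6-2.2kb promoter activity in double-stable HepG2-hCAR cells after 24hr compound exposure with 1.5uM PK11195 present; viability measured first by CellTiter-Fluor.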

[3] = qHTS for Hypoxia signaling pathway (HIF-1) agonists against the NCATS CANVASS Library (AID 1347375)
In short: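 Read-out: beta-lactamase FRET (CCF4-AM, ex 405, em 460 and 530 nm) after 2 h at room temperature. ME-180 cells stably carrying HRE-bla were treated 17 h at 37C with compounds in an 11-point concentration series.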

[4] = 10-beta competent E. coli microbial cell viability qHTS against the NCATS CANVASS Library (AID 1347376); also: series mostly up to about 46 µM
In short: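 Luminescence from BacTiter-Glo ATP detection served as the viability read-out; bacteria (0.2 OD) had been incubated overnight at 37C with pin-transferred compounds at 11 concentrations.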

[5] = DH5-alpha competent E. coli microbial cell viability qHTS against the NCATS CANVASS Library (AID 1347377)
Excerpt: Natural products and their derivatives continue to be wellsprings of nascent therapeutic potential. However, many laboratories have limited resources for biological evaluation, leaving their previously isolated or synthesized compounds largely or completely untested. To address this issue, the Canvass library of natural products was assembled (https://tripod.nih.gov/canvass), in collaboration with academic and industry researchers, for quantitative high-throughput screening (qHTS) across a diverse set of cell-based and biochemical assays. […] The library was formatted into 1536-well plates and evaluated in 50 qHTS (in an 11-pnt concentration series) bioassays with broad scope of disease-relevant mechanisms. The resulting data set from 50 different assays was then systematically analyzed to identify overall trends and specific natural products with interesting biological activities. […] The BacTiter-Glo microbial cell viability assay is a homogeneous method for determining the number of viable bacterial cells in culture based on quantitation of the ATP present. […] The homogeneous assay procedure involves adding a single reagent (BacTiter-GloTM Reagent) directly to bacterial cells in medium and measuring luminescence. […]

[6] = qHTS for H2AX Agonists against the NCATS CANVASS Library (AID 1347378)
In short: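 Phospho-H2AX (S139) in CHO-K1 lysates measured by HTRF, reported as 665/615 nm emission ratio after 24 hr antibody incubation at room temperature. Cells were first treated with a compound series for 3 hr at 37C (0.76% DMSO final).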

[7] = qHTS for Inflammasome Signaling Inhibitors: IL-1-beta AlphaLISA screen against the NCATS CANVASS Library (AID 1347379);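 also: human THP-1 cells primed with LPS then triggered with ATP; secreted IL-1B measured as AlphaLISA emission at 615 nm; lower signal means less IL-1B release which is the wanted effect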
In short: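 THP-1, 1 hr compound pre-incubation, then LPS 250 ng/mL + ATP 1.25 mM (final); 16 hr total with compound; IL-1B AlphaLISA, ex 680/em 615 nm; 11-point qHTS, up to 57.5 uM final.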

[8] = Inflammasome Signaling qHTS Counterscreen: IL-1-beta AlphaLISA counterscreen against the NCATS CANVASS Library (AID 1347381);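 also: cell-free check with purified IL-1β in medium and no THP-1 cells; series mostly up to about 57 µM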
In short: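 Here, no cellular stimulation occurs; compounds in an 11-point series meet 4 pg purified IL-1-beta directly. Bead-based AlphaLISA detection follows (1 h acceptor/antibody, then 30 min donor, dark, room temperature), with excitation at 680 nm.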

[9] = qHTS for Hypoxia signaling pathway (HIF-1) antagonists against the NCATS CANVASS Library (AID 1347374);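 also: HRE-bla ME-180 cells stimulated with cobalt chloride to stabilize HIF-1alpha; series mostly up to about 38 µM; nearly all actives have a fitted effect of over 60% in size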
In short: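 Beta-lactamase reporter under HRE control in ME-180 cells; CoCl2 stimulus (60 uM solution as added), compounds 11-pt qHTS, 17 h 37C. CCF4 dye 2 h RT, 460/530 nm emission. CellTiter-Glo viability in same wells.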

[10] = qHTS for Antimalaria activity screened against the NCATS CANVASS Library (AID 1347380);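 also: Plasmodium falciparum strain Dd2 asexual parasites grown in red blood cells; series mostly up to about 29 µM; nearly all actives have a fitted effect of over 40% in size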
In short: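 SYBR Green fluorescence (ex 485, em 535 nm) read after saponin/Triton lysis and 18 h further incubation; Dd2 asexual blood-stage parasites, 72 h compound exposure, 11-pt concentration series, 2.5% hematocrit, 0.3% parasitemia.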

Measured: outcome

Nuclear receptor subfamily 1 group I member 3 (Homo sapiens), sequence (Q14994 whole entry, looked up): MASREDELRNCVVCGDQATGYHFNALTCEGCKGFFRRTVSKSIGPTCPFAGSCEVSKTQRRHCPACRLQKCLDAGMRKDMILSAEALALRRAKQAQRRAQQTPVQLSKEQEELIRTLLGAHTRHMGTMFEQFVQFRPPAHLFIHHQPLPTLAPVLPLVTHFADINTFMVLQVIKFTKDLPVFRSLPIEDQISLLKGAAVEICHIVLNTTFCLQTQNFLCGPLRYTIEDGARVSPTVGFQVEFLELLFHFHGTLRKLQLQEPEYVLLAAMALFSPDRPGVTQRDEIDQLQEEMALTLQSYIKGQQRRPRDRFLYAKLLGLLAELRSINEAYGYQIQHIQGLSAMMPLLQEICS

C=C(C)[C@@H]1CC[C@]2(C(=O)O)CC[C@]3(C)[C@H](CC[C@@H]4[C@@]5(C)CC[C@H](O)C(C)(C)[C@@H]5CC[C@]43C)[C@@H]12
inactive: [1] | [2] | [3] | [4] | [5] | [6] | [7] | [8]

O=c1c(O)c(-c2ccc(O)c(O)c2)oc2cc(O)ccc12
inactive: [1] | [2] | [9] | [3] | [6] | [7] | [10] | [8]
